Screening results: PubChem BioAssay, several laboratories
This is a sample that favours compounds with a hit; in the whole collection about 8.7% have one here.
Cav32 inh – inhibitors of human Cav3.2 T-type calcium channel; hit rate 4% among 100,000; O95180; Cav3.2-expressing cells, Fluo-4 calcium fluorescence FDSS; stronger effect = lower value; B-score at 10 µM;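 active means single-dose well whose peak fluorescence ratio is a statistical outlier from its plate by either plate-standardised score or position-corrected B-score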
DAT uptake mod – modulates human dopamine transporter uptake under cocaine; LLC-PK1 hDAT cells, [14C]-dopamine uptake with cocaine IC80; actives deviate in either direction; B-score at 10 µM; AID 449768; hit rate 1.3% among 110,000;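 active means Z score or B-score, a plate-position-corrected score, falls beyond the plate's 99.7% confidence bounds, in either direction; inactive means both scores lie inside the 99.7% bounds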;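 further: scored against the spread of the other compound wells on the same plate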
PostGolgi yeast – growth inhibition of a yeast mutant, post-Golgi transport screen; post-Golgi transport phenotypic cell assay; inhibition, % at 10 µM; hit rate 0.9% among 98,000;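 further: yeast cells grown in 1536-well plates; yeast grown about 18 h at 30C before absorbance read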
PostGolgi ctrl – growth of the yeast control strain, post-Golgi counter-screen. efflux-deficient yeast background strain, growth absorbance A615, 16 h. inhibition, % at 10 µM. hit rate 5% among 98,000
Smad3 FoxH1 inh – blocks human Smad3 binding to FoxH1 peptide. P84022. TR-FRET Smad3/Dy647-FoxH1 peptide binding, europium anti-His. inhibition, % at 25 µM. hit rate 0.29% among 88,000. AID 630;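 active means compounds that reduce the energy-transfer binding signal between the protein and its labelled peptide by more than half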;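 further: 0% = Smad3 plus labelled peptide maximal FRET and 100% = peptide-only background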
Target sequence (P84022 whole entry, looked up): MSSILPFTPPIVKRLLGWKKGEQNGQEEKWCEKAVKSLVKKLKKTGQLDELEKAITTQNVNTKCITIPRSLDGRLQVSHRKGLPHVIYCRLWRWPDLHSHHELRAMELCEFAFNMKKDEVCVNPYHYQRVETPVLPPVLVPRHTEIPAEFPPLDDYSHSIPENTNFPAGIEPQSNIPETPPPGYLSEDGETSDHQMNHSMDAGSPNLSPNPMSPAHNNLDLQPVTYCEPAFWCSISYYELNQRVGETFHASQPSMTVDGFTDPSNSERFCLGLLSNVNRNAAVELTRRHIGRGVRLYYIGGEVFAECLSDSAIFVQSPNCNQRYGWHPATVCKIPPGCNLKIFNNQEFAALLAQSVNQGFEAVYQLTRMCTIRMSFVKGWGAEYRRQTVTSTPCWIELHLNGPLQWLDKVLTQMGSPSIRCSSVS
TNAP act DEA – human TNAP activation, intermediate phosphate acceptor; P05186; purified TNAP, CDP-star luminescence, 100 mM DEA, 30 min; stronger effect = higher value; scale: 0 levamisole-inhibited, 1 vehicle-only enzyme; activation factor at 20 µM; 64,000 tested, under 10 active; AID 813;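 active means activation factor of at least 2 at 20 µM, relative to controls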
Active calls of the source: *; . = no result given. Unless noted, no stated cut-off is given here; in the data, active means inhibition above about 30%; inactive means the rest.

SMILES	Cav32 inh	DAT uptake mod	PostGolgi yeast	PostGolgi ctrl	Smad3 FoxH1 inh	TNAP act DEA
CCOC(=O)c1cnc(SCc2ccccc2)nc1N	-0.437	-0.952	3.2	23.5	8.1	1
CCOC(=O)n1c(=O)oc2ccc(Cl)cc21	-0.705	-0.291	.	.	-1.9	.
CCOC(=O)CSc1nnc(CSc2nc3sc4c(c3c(=O)[nH]2)CCCC4)n1-c1ccccc1	-5.95*	1.87*	-5.5	11.3	8.9	.
COc1ccc(C)cc1NC(=O)CSc1nnc(COc2ccc(Cl)cc2)n1Cc1ccco1	-1.97	.	-2.8	40.0*	-1.2	0.9
Cc1cc(C)n2nc(-c3sccc3-n3cccc3)cc2n1	-0.876	-2.61*	-9.8	35.1*	.	.
COc1ccc(S(=O)(=O)N(CC(=O)NCc2ccco2)c2ccccc2)cc1	-0.429	0.458	-4.0	0.6	18.3	.
COc1ccc(C(c2nnnn2C(C)(C)C)N2CCN(c3nc4ccccc4s3)CC2)cc1 (stereo not given)	-5.26*	0.217	0.3	16.4	-3.8	0.9
COc1ccc(CCNC(=O)CCSc2nc(-c3ccco3)cc(C(F)(F)F)n2)cc1	-1.14	0.00203	1.2	-10.1	4.1	0.9
CSc1nsc(SC)c1C(=O)OCC(F)(F)F	-0.605	0.147	-3.8	3.3	-15.5	0.9
O=C(CSc1ncccc1-c1nc2ccccc2[nH]1)NCc1ccco1	0.469	0.445	33.9*	13.0	11.7	0.9
Cc1ccc(S(=O)(=O)N2Cc3ccccc3CC2C(=O)Nc2ccc3c(c2)OCO3)cc1 (stereo not given)	-4.54*	-0.0553	1.5	17.1	.	.
COC(=O)c1cc(Br)ccc1OC(=O)c1cccnc1	-0.111	-0.0835	4.6	-0.3	-6.6	1
N#CC(C(=O)NC1CC1)c1nc2ccccc2nc1N1CCN(C/C=C/c2ccccc2)CC1 (stereo not given)	-11.3*	-0.65	1.9	20.9	8.5	0.7
Cc1cc(C(=O)CSc2nc(N)cc(=O)[nH]2)c(C)n1CCc1ccc(F)cc1	0.178	-1.4	4.1	17.9	-5.6	.
CCOC(=O)C1CCCN(CC(=O)Nc2c(C(=O)OC)[nH]c3ccc(Cl)cc23)C1 (stereo not given)	-2.37	2.92*	-9.7	39.1*	3.3	1
NC(=S)N/N=C/c1ccc(-c2cc(Cl)cc(Cl)c2)o1	-0.0981	-0.0701	29.8	68.0*	7.0	.
CN(Cc1ccccc1)C(=O)CN(c1ccc(F)cc1)S(=O)(=O)c1ccc2c(c1)OCCO2	-5.04*	0.201	.	.	6.9	.
Cn1c(CSc2nc3ccccc3s2)nc2ccccc21	-4.74*	0.796	-2.7	15.7	1.8	1
CN(C)Cc1ccc(-c2cc3onc(-c4ccccc4)c3c(=O)n2C)cc1	.	.	.	.	-8.9	.
CCOC(=O)Cc1csc(N/N=C/c2ccc(C(F)(F)F)cc2)n1	.	.	-0.5	11.8	.	.
C=CCOC(=O)C(C#N)c1nc2ccccc2nc1N1CCN(Cc2ccccc2)CC1 (stereo not given)	0.0113	0.0818	-6.4	8.2	6.5	0.9
c1ccc2c(c1)oc1c(Nc3ccc(CN4CCOCC4)cc3)ncnc12	0.343	3.12	55.7*	20.2	-3.2	1
N#CCSc1nc(N)c(C#N)c(C2CCCCC2)c1C#N	-1.47	-1.6	18.0	50.8*	5.3	0.9
CC12CCC(=O)N1c1c(sc3nc(N4CCOCC4)c4c(c13)CCCC4)C(=O)N2 (stereo not given)	2.2	3.2*	0.9	1.4	1.4	1
COc1ccc(C(=O)Nn2cnc3scc(-c4cccs4)c3c2=O)c(O)c1	-9.05*	0.117	2.1	24.4	2.9	1.1
SMILES	Cav32 inh	DAT uptake mod	PostGolgi yeast	PostGolgi ctrl	Smad3 FoxH1 inh	TNAP act DEA
CCCc1nc(N2CCOCC2)c(C#N)c2c1CCCC2	-2.67	-0.147	-1.1	38.9*	5.8	0.9
COCc1nc(-c2cc(Br)ccc2OC)no1	-0.19	2.86*	-2.4	14.9	5.3	0.9
CC(=O)Nc1ccc(N2C(C(C)=O)=NN(c3ccccc3)C2c2cccs2)cc1 (stereo not given)	-1.13	-0.486	1.6	7.3	17.0	.
CCOCCCNC(=O)C(c1ccc(Cl)cc1)N1CCN(c2ccccc2)CC1 (stereo not given)	-1.44	0.291	4.9	30.6*	-1.1	1
CN(C[C@H](Cc1ccccc1)N(CCN(CCc1ccccc1)N=O)N=O)N=O	-0.609	1.03	.	.	.	.
O=C(CN1CCN(Cc2ccccc2Cl)C1=O)NC1CCCCCC1	-0.577	1.69	-12.4	4.7	3.0	1
CC[C@H](C)[C@H](NS(=O)(=O)c1ccc(C)cc1)C(=O)N1CCC(C(=O)N[C@H](C(=O)O)C(C)C)CC1	0.677	-0.104	2.8	-8.2	-6.3	0.8
COc1ccc(-c2noc(-c3ccccc3C(=O)NCc3ccco3)n2)cc1OC	.	0.983	-2.2	30.9*	11.3	1.1
O=C(NCC(c1cccnc1)N1CCOCC1)c1cccc(Cl)c1 (stereo not given)	0.974	-1.5	-4.2	7.2	4.0	0.9
Cc1ccc2cc(CN(Cc3nnnn3Cc3ccco3)CC3CCCO3)c(=O)[nH]c2c1C (stereo not given)	-0.227	1.71	-3.5	-0.3	-15.7	0.9
CC(C)CCSc1nc(N2CCOCC2)c2c(c1C#N)CC(C)(C)OC2	-3.8*	-0.029	-3.0	18.0	-1.6	0.9
Cc1cccc(NC(=O)c2cc(Cl)nc3ccccc23)c1	.	.	2.1	2.4	.	.
CS(=O)(=O)Nc1ccc(Nc2c3ccccc3nc3ccccc23)cc1	.	.	.	.	57.7*	.
O=c1cc(N2CCc3ccccc3C2)[nH]c(=O)n1Cc1ccc(F)cc1	-3.98*	0.449	11.2	5.5	6.5	0.9
CCOC(=O)N1CCN(C(=O)CN(Cc2ccccc2)S(=O)(=O)c2ccc(OC)c(C)c2)CC1	-0.538	0.629	-5.0	30.0*	-3.5	1
O=C1CC(c2ccccc2)n2nc(NS(=O)(=O)c3ccccc3)nc2N1 (stereo not given)	-1.05	-0.0555	25.5	-4.4	-1.3	1
COc1ccc(C2=NCC(CSc3nnc(-c4ccc5c(c4)OCO5)o3)S2)cc1 (stereo not given)	-2.14	1.06	6.1	37.1*	-3.2	0.9
C=CCSc1nc(-c2ccc3c(c2)OCO3)cc(C(F)(F)F)c1C#N	.	.	5.4	3.0	.	.
CC(C)C[C@H](NC(=O)OC(C)(C)C)C(=O)N1CCC(C(=O)O)CC1	0.0521	1.01	-5.4	19.9	0.9	.
CC(=O)c1ccc(NC(=O)CSc2nnc(Cc3cccn3C)n2-c2ccc(F)cc2)cc1	1.32	0.0405	-6.1	2.9	-3.1	0.9
Cc1cccc(-n2c(SCC(=O)Nc3ccc4c(c3)OCO4)nnc2-c2ccoc2C)c1	-0.137	0.954	-3.4	2.1	21.0	1
O=S(=O)(NCCSc1ccccc1)c1ccc(F)cc1	-5.73*	-0.00418	8.1	19.4	-2.3	0.8
N=c1c2c(-c3ccccc3)c(-c3ccccc3)n(Cc3ccco3)c2ncn1CCN1CCOCC1	-10.8*	2.87	52.3*	23.4	9.4	0.9
Clc1cccc(-c2nc(NCc3cccnc3)c3ccccc3n2)c1	-0.833	0.127	27.3	71.6*	.	.
O=C(O)CN1C(=O)O[C@@H](c2ccccc2)C1=O	.	.	.	.	-3.4	.
